# ± gives the standard deviation of the averaged measurements. Targets with the largest changes are over-represented here; the source holds about 6,200 in all.
# Key:
# Assay in all cases: NP40-soluble protein abundance relative to vehicle (solubility fold change) (ratio); higher = more soluble protein in presence of AMP-PNP
# DDX52 = target: T1, DDX52 (UniProt Q9Y2R4)
# T1 sequence (whole entry): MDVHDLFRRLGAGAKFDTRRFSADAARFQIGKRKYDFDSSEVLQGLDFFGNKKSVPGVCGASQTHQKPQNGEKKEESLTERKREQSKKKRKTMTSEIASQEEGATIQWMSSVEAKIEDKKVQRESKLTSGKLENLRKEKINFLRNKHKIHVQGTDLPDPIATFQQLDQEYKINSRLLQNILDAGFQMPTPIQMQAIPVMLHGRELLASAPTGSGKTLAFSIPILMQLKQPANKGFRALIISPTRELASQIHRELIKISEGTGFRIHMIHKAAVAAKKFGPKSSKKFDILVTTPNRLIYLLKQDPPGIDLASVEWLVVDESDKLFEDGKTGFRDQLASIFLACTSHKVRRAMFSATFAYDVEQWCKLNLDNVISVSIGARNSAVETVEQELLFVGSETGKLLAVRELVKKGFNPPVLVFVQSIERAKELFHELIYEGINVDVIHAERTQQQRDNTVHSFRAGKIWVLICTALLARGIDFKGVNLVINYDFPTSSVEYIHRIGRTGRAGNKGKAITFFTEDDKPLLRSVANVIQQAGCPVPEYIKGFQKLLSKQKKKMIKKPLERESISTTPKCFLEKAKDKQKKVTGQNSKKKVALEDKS
# In short: (§1)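 In three independent experiments, Jurkat crude lysate made by Dounce homogenisation was treated for 10 min at room temperature and then 3 min at 37 °C with eight concentrations ranging from 0.1 to 10 mM. It was then solubilised with 0.8% NP40 plus benzonase for 60 min at 4 °C and ultracentrifuged. The supernatant was TMT-labelled for LC-MS/MS, and each value is the fold change against the detergent-processed vehicle for the same replicate, using vsn-normalised intensities.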
# NKIRAS1 = target: T2, NKIRAS1 (UniProt Q9NYS0)
# T2 sequence (whole entry): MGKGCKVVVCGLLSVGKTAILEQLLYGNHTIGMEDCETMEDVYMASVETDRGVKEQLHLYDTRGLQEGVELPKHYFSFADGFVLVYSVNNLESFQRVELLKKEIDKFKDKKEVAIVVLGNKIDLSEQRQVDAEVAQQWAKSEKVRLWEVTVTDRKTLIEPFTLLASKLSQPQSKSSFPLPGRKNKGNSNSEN
# In short: as §1
# POLG2 = target: T3, POLG2 (UniProt Q9UHN1)
# T3 sequence (whole entry): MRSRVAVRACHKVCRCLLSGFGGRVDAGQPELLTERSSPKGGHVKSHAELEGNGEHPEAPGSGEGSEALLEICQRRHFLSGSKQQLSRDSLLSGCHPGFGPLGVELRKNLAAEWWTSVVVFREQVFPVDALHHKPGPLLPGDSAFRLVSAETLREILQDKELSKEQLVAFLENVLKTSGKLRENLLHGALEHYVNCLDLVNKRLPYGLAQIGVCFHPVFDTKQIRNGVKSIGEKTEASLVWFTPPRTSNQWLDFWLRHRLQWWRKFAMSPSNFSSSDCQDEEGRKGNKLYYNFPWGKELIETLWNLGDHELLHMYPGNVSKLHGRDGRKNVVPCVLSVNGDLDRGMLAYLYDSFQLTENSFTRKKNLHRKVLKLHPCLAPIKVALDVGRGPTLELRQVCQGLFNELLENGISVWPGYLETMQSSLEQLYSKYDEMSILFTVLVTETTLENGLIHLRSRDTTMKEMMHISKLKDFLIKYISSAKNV
# In short: as §1
# PRKRIP1 = target: T4, PRKRIP1 (UniProt Q9H875)
# T4 sequence (whole entry): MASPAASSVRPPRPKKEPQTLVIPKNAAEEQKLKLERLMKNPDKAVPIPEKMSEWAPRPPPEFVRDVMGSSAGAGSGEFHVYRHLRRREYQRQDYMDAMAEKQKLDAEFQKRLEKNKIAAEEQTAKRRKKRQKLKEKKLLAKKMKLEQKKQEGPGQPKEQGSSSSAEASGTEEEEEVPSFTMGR
# In short: as §1
# SNX6 = target: T5, SNX6 (UniProt Q9UNH7)
# T5 sequence (whole entry): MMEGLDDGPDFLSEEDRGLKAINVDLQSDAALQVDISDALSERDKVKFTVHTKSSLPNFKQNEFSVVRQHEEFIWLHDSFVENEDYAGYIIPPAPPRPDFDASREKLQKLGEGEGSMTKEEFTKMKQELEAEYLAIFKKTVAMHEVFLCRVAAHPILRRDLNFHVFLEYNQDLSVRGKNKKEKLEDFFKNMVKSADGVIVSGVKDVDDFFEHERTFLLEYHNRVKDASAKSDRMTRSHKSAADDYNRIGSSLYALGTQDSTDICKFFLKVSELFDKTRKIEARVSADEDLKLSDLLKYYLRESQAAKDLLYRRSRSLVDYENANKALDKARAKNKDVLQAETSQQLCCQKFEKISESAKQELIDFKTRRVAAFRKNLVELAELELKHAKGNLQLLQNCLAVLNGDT
# In short: as §1
# TFIP11 = target: T6, TFIP11 (UniProt Q9UBB9)
# T6 sequence (whole entry): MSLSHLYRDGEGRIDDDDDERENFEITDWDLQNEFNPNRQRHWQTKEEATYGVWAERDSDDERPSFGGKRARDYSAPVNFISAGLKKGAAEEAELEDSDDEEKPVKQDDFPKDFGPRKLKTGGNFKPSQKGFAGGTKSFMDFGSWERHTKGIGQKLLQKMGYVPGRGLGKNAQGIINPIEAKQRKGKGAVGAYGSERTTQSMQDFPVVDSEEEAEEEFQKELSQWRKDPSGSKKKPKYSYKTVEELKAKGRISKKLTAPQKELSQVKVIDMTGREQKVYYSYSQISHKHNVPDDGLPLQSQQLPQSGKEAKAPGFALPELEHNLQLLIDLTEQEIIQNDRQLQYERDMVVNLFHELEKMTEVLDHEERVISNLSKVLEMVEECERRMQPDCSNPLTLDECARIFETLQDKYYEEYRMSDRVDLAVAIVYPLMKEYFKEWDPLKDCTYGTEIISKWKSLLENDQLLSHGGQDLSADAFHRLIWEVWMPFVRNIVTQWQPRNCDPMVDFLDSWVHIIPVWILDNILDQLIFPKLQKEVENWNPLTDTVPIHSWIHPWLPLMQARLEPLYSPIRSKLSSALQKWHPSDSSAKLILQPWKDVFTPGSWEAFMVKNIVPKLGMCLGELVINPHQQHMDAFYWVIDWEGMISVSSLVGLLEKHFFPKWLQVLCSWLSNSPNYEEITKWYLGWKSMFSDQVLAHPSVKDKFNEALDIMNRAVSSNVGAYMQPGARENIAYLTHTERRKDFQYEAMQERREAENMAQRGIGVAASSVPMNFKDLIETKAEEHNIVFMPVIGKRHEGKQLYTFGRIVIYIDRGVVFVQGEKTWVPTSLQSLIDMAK
# In short: as §1
# UniProt Q9BY77|Q9BY77-2 = target: T7, UniProt Q9BY77|Q9BY77-2
# T7 sequence (whole entry): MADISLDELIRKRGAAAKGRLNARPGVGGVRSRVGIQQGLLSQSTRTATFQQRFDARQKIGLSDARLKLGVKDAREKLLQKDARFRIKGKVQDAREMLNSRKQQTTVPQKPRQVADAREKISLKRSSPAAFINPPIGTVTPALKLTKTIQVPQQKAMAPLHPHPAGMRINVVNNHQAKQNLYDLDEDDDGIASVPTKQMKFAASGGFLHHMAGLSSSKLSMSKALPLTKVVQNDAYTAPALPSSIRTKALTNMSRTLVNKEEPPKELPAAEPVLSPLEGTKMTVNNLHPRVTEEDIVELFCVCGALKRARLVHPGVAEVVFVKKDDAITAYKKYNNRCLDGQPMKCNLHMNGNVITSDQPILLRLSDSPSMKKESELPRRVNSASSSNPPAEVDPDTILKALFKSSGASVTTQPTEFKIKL
# In short: as §1
smiles,measurement,setting,value
Nc1ncnc2c1ncn2[C@@H]1O[C@H](COP(=O)(O)OP(=O)(O)NP(=O)(O)O)[C@@H](O)[C@H]1O [adenylyl imidodiphosphate],NP40-soluble protein abundance,DDX52; concentration: 1mM,1.08 ± 0.094
same,NP40-soluble protein abundance,DDX52; concentration: 2mM,1.1 ± 0.047
same,NP40-soluble protein abundance,DDX52; concentration: 4mM,1.18 ± 0.07
same,NP40-soluble protein abundance,DDX52; concentration: 6mM,1.22 ± 0.038
same,NP40-soluble protein abundance,DDX52; concentration: 8mM,1.28 ± 0.055
same,NP40-soluble protein abundance,DDX52; concentration: 10mM,1.39 ± 0.046
same,NP40-soluble protein abundance,NKIRAS1; concentration: 1mM,1 ± 0.033
same,NP40-soluble protein abundance,NKIRAS1; concentration: 2mM,1.025 ± 0.0079
same,NP40-soluble protein abundance,NKIRAS1; concentration: 4mM,0.981 ± 0.024
same,NP40-soluble protein abundance,NKIRAS1; concentration: 6mM,0.988 ± 0.027
same,NP40-soluble protein abundance,NKIRAS1; concentration: 8mM,1 ± 0.018
same,NP40-soluble protein abundance,NKIRAS1; concentration: 10mM,0.9796 ± 0.0011
same,NP40-soluble protein abundance,POLG2; concentration: 1mM,0.994 ± 0.073
same,NP40-soluble protein abundance,POLG2; concentration: 2mM,1.03 ± 0.056
same,NP40-soluble protein abundance,POLG2; concentration: 4mM,0.996 ± 0.072
same,NP40-soluble protein abundance,POLG2; concentration: 6mM,1.06 ± 0.051
same,NP40-soluble protein abundance,POLG2; concentration: 8mM,1.07 ± 0.043
same,NP40-soluble protein abundance,POLG2; concentration: 10mM,1.05 ± 0.021
same,NP40-soluble protein abundance,PRKRIP1; concentration: 1mM,1.03 ± 0.053
same,NP40-soluble protein abundance,PRKRIP1; concentration: 2mM,1.14 ± 0.12
same,NP40-soluble protein abundance,PRKRIP1; concentration: 4mM,1.1 ± 0.11
same,NP40-soluble protein abundance,PRKRIP1; concentration: 6mM,1.14 ± 0.073
same,NP40-soluble protein abundance,PRKRIP1; concentration: 8mM,1.16 ± 0.1
same,NP40-soluble protein abundance,PRKRIP1; concentration: 10mM,1.15 ± 0.15
same,NP40-soluble protein abundance,SNX6; concentration: 1mM,0.992 ± 0.031
same,NP40-soluble protein abundance,SNX6; concentration: 2mM,1.03 ± 0.12
same,NP40-soluble protein abundance,SNX6; concentration: 4mM,0.991 ± 0.069
same,NP40-soluble protein abundance,SNX6; concentration: 6mM,1.03 ± 0.076
same,NP40-soluble protein abundance,SNX6; concentration: 8mM,1 ± 0.077
same,NP40-soluble protein abundance,SNX6; concentration: 10mM,1.03 ± 0.079
same,NP40-soluble protein abundance,TFIP11; concentration: 1mM,1.01 ± 0.028
same,NP40-soluble protein abundance,TFIP11; concentration: 2mM,1.01 ± 0.033
same,NP40-soluble protein abundance,TFIP11; concentration: 4mM,1.07 ± 0.042
same,NP40-soluble protein abundance,TFIP11; concentration: 6mM,1.08 ± 0.05
same,NP40-soluble protein abundance,TFIP11; concentration: 8mM,1.09 ± 0.015
same,NP40-soluble protein abundance,TFIP11; concentration: 10mM,1.13 ± 0.039
same,NP40-soluble protein abundance,UniProt Q9BY77|Q9BY77-2; concentration: 1mM,1 ± 0.038
same,NP40-soluble protein abundance,UniProt Q9BY77|Q9BY77-2; concentration: 2mM,1.06 ± 0.064
same,NP40-soluble protein abundance,UniProt Q9BY77|Q9BY77-2; concentration: 4mM,1.04 ± 0.042
